HT1080NT lethal: qHTS for induction of synthetic lethality in tumor cells producing 2HG: qHTS for the HT-1080-NT fibrosarcoma cell line. HT-1080-NT fibrosarcoma viability, CellTiter-Glo ATP luminescence, 48 h. Potency, µM (titrated, usually from 46.1 µM), without a hit: top-dose activity, negative = less viability, actives largely listed as cytotoxic. 360,000 compounds, 1.6% hits. AID 686970, 2013;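 note: NT is the 2HG producing partner of a matched IDH1 knockdown line; 0% = DMSO-treated cells and -100% = media-only wells without cells; nearly all actives have a fitted effect of over 55% in size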
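Toxicity toward the 2HG-producing NT line was scored as %Activity, normalised to DMSO and no-cell wells, from CellTiter-Glo luminescence after 48 hours' treatment.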
KB-3-1 tox: qHTS assay for MDR1-selective chemotherapeutics: Primary screen using the parental adenocarcinoma cell KB-3-1; KB-3-1 viability, CellTiter-Glo ATP luminescence, 72 h; Potency, µM (doses to about 46.1 µM), most hits filed as cytotoxic; 400,000 compounds, 1.4% hits; AID 1347075, 2019; note: nearly all actives have a fitted effect of over 60% in size
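Here the drug-naive KB-3-1 line serves as comparator for MDR sub-line selectivity; cells received compound titrations, 72 h at 37 °C, then CellTiter-Glo readout.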
KB-V1 MDR tox: qHTS assay for MDR1-selective chemotherapeutics: Primary screen using the drug-selected MDR subline cells KB-V1; KB-V1 MDR cells viability, CellTiter-Glo, 72 h; Potency, µM (top dose mostly 46.1 µM), usual class: cytotoxic; 400,000 compounds, 3.4% hits; AID 1347076, 2019; note: nearly all actives have a fitted effect of over 60% in size
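KB-V1 cells (P-gp-expressing MDR subline of KB-3-1) in phenol-red-free DMEM with 10% FBS were exposed to library compounds over a concentration series for 72 h at 37 degrees C. Viability read by CellTiter-Glo luminescence; concentration-effect curves fitted after normalization.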
HT1080 IDH1KD tx: qHTS for induction of synthetic lethality in tumor cells producing 2HG: qHTS for the HT-1080-IDH1KD cell line. HT-1080 IDH1 knockdown viability, ATP luminescence, 48 h. Potency, µM (highest dose often 46.1 µM), without a hit: top-dose activity, negative = toxicity, usual class: cytotoxic. 360,000 compounds, 2% hits. AID 686971, 2013;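 note: 0% = DMSO wells and -100% = cell-free medium wells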
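Luminescent ATP read-out (CellTiter-Glo, 10 min at room temperature) after 48 h compound exposure at 37 °C gave viability of IDH1-knockdown HT-1080 cells. Activity was normalised to DMSO and cell-free wells, then fitted as concentration-response curves.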
DT40 TDP1 no CPT: qHTS for Inhibitors of human tyrosyl-DNA phosphodiesterase 1 (TDP1): qHTS in cells in absence of CPT. Potency, µM (doses to about 46.2 µM), for inactives: top-dose activity change, negative = growth inhibition, actives largely listed as inhibitors. AID 686978, 2013. 420,000 compounds, 15% hits. DT40 Tdp1-/- hTDP1 cells, no CPT, ATP luminescence, 48 h; note: nearly all actives have a fitted effect of over 55% in size
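Chicken DT40 Tdp1-/- cells stably complemented with human TDP1 were seeded at 400 cells/well with DMSO in place of 20 nM camptothecin. After compound pinning, cells grew at least 48 hr at 37 °C; viability read by CellTiter-Glo luminescence.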
TDP1 cell CPT: qHTS for Inhibitors of human tyrosyl-DNA phosphodiesterase 1 (TDP1): qHTS in cells in presence of CPT; chicken DT40 Tdp1-/-;hTDP1 cells + 20 nM CPT, ATP luminescence, 48 h; Potency, µM (highest dose often 46.2 µM), inactives show top-dose activity change, negative = growth inhibition, hits mostly inhibitors; 420,000 compounds, 12% hits; note: nearly all actives have a fitted effect of over 55% in size
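Chicken DT40 Tdp1-/- cells complemented with human TDP1, 400 cells/well, exposed to compounds plus 20 nM camptothecin for at least 48 h at 37 C; viability read as ATP content by CellTiter-Glo luminescence.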
* = called active by the depositor; i = inactive; ? = inconclusive; . = no result given. Rows were chosen to be rich in hits. Some 19% of all compounds tested hit in one or more screens of this group. Calls come from the whole dose curve; as a rule, active = well fitted curve in the direction sought with a large enough effect; inconclusive = small, poorly fitted or top-dose-only effect, or another doubt; inactive = no such curve, though single readings can be large; an effect the other way counts as inactive or inconclusive. Unless noted, % is set by controls: 0 for no effect and ±100 for the full control effect; potency is the fitted concentration of half-maximal effect.

SMILES | HT1080NT lethal | KB-3-1 tox | KB-V1 MDR tox | HT1080 IDH1KD tx | DT40 TDP1 no CPT | TDP1 cell CPT
O=C(N/N=C/c1ccccc1O)c1cccc2ccccc12 | ? | i | ? | 9.2µM* | 4.11µM* | 5.8µM*
CCCc1ccc2oc(C(=O)NCCN3CCCC(O)C3)c(C)c2c1 (centres undefined) | ? | i | i | 23.1µM* | ? | ?
Cc1ccc(Nc2c(C(C)C)c(C)c(C#N)c3nc4ccccc4n23)cc1 | . | ? | i | . | 14.6µM* | 18.4µM*
COc1ccc(CN=C(N)N=C(N)N)cc1Cl | -21.8% | i | i | -18.8% | 20.6µM* | ?
CC(C)Oc1ccc(-c2nc3c(C#N)c[nH]n3c2NC2CCCCC2)cc1 | . | i | ? | . | 23.1µM* | ?
O=C(Nc1ccc(-c2cn3ccccc3n2)cc1)c1ccc(Cl)cc1 | 20.0% | i | i | 17.2% | 9.2µM* | 23.1µM*
[O-][n+]1nc2ccccc2c2ccccc21 | 0.0% | i | i | -7.2% | -17.2% | -2.5%
O=C(CSc1oc(-c2ccccc2)nc1S(=O)(=O)c1ccc(Cl)cc1)c1ccccc1 | . | i | i | . | 18.4µM* | 14.6µM*
COC(=O)C1CCN(C(=O)/C=C/c2ccc3c(c2)OCO3)CC1 | -6.6% | i | i | 0.2% | 16.4µM* | ?
CC1=CC2=NC(=O)/C(=C\c3cc(C)n(-c4ccccc4)c3C)C(=N)N2O1 | 11.3% | ? | i | 3.7% | -23.3% | 2.4%
CC(C)NC(=O)Nc1ccc2c(c1)C(=O)N([C@H](C)CO)C[C@H](C)[C@@H](CN(C)C(=O)NC(C)C)O2 | -4.7% | i | ? | 14.4% | 0.2% | -1.3%
COc1ccc(N(C(=O)C(C)C)S(=O)(=O)c2ccc3ccccc3c2)cc1 | -13.9% | i | i | -5.3% | ? | 14.6µM*
O=C1/C(=C/c2cccnc2)Oc2cc(OS(=O)(=O)c3ccccc3)ccc21 | -16.4% | i | i | ? | 15.8µM* | ?
CC1NC(=O)c2cc3ccccc3cc2-n2c1nc1cc(F)ccc1c2=O (centres undefined) | -0.8% | i | i | 0.0% | ? | -12.3%
Brc1ccc(-c2csc(-c3c[nH]c4ccccc34)n2)cc1 | ? | i | i | ? | ? | ?
Cc1ccc(Cl)cc1Nc1nn2c(=O)c3ccc(C(=O)Nc4ccc(F)cc4)cc3nc2s1 | . | i | i | . | 2.31µM* | 3.66µM*
CCOC(=O)c1nn(-c2ccc(Cl)cc2)c(C)cc1=O | 6.8% | i | i | 1.0% | 1.8% | -16.3%
COc1ccc(C(=O)NCC(=O)N/N=C(C)\C=C\c2ccccc2)cc1OC | -1.8% | i | i | -1.1% | -0.4% | 11.2%
CCOc1ccc(C2N3CC4(C(C)C)CN2CC(C(C)C)(C3)C4=O)cc1OC (centres undefined) | . | i | i | . | ? | ?
Cc1nc(Cc2nnc(SC(C)C(=O)N3c4ccccc4NC(=O)C3(C)C)o2)cs1 (centres undefined) | 11.9% | i | i | 6.3% | ? | -20.2%
COc1cc(-c2c(-c3ccsc3)sc3ccccc23)cc(OC)c1OC | -12.9% | i | i | -9.0% | 5.5% | 0.9%
COc1ccc(CNC(=O)C2CCN(c3nnc(C)c4c(C)n(-c5ccc(C)cc5)nc34)CC2)cc1 | . | i | i | . | 16.4µM* | ?
N#CCC(=O)NCC1(c2ccccc2)CCCC1 | 8.2% | i | i | 5.3% | 12.9% | 8.9%
Cc1ccc(C)c(Nc2ncnc(N)c2[N+](=O)[O-])c1 | 15.0% | i | i | 20.2% | -21.1% | -1.7%
CCc1noc(C)c1C(=O)N1CCN(S(=O)(=O)c2ccccc2C(F)(F)F)CC1 | 12.2% | i | i | 7.7% | 18.4% | -17.6%
SMILES | HT1080NT lethal | KB-3-1 tox | KB-V1 MDR tox | HT1080 IDH1KD tx | DT40 TDP1 no CPT | TDP1 cell CPT
Cc1cc(NC(=O)CCC(=O)N(CC(=O)NC2CCCC2)c2ccc(Cl)cc2)no1 | 9.7% | i | i | 0.0% | -10.0% | 0.3%
Cc1ccc(-c2ccc(/C=N/NC(=O)Cc3nnc(N)s3)o2)cc1Cl | 4.8% | i | i | 0.8% | -28.8% | ?
Cn1nc(-c2ccccc2)nc1-c1ccccc1 | -4.1% | i | i | -3.5% | -27.4% | ?
CCCCNS(=O)(=O)c1cc(-c2nn(C)c(=O)c3ccccc23)ccc1C | -20.4% | 16.4µM* | ? | ? | -0.9% | ?
CCOc1ccc(NC(=O)N2CCN(C(=O)c3nsc4ccccc34)CC2)cc1 | . | i | i | . | ? | ?
O=C(CO)[C@@H](O)[C@H](O)[C@@H](O)C(=O)O | . | . | . | . | 8.8% | 13.9%
COc1ccc(C(=O)NCC2(c3ccccc3)CCCC2)c(OC)c1 | -0.5% | i | i | -7.0% | 6.51µM* | 9.2µM*
CN(C)c1ncc2nc(-c3ccccc3)c(=O)n(C3CC3)c2n1 | . | . | . | . | ? | 4.6%
CCCCNC(=O)C1CC(c2c(Cl)cccc2Cl)=NO1 (centres undefined) | 1.1% | i | i | -1.5% | 9.2µM* | 9.2µM*
Cn1c(N)c(C(=O)COC(=O)C2=NNC(=O)CC2)c(=O)n(C)c1=O | 0.5% | i | i | 20.4% | -9.0% | -8.9%
Cc1nn2c(=O)cc(COC(=O)c3ccco3)nc2s1 | . | i | i | . | -6.0% | 0.9%
COc1ccc(Nc2cc(C)nc3ccccc23)cc1 | -24.1% | i | i | 11.2µM* | 18.4µM* | ?
O=C(Cn1c(NCCCO)nc2ccccc21)c1ccc(Cl)cc1 | -5.0% | i | i | -6.3% | ? | ?

Screening data from PubChem.
